High-throughput results deposited in PubChem by several laboratories.
In the library only some 2.2% were active in any assay of this set; here they are far more common.
LGR2 inh: inhibitors of bursicon-induced LGR2 CRE-luciferase signal, primary screen, cell-based, HEK293, CRE-luciferase reporter, bursicon stimulation. bursicon-stimulated, 4 h. inhibition, % at 9.99 µM. actives 0.35% (n = 380,000). AID 720647, 2013;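 active = drop in luminescence signal, shown as inhibition above about 50% in the replicate tests, limit read from the data, passing the limit was not always enough; inconclusive = probably only some replicates passing the limit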;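 also: agonist challenge used bursicon conditioned medium at about half maximal strength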
HSP90 inh: HSP90 inhibitors, primary screen, cell lysate, luminescence; Heat shock protein HSP 90 (rabbit reticulocyte lysate; luciferase refolding); Rabbit reticulocyte lysate, luciferase refolding luminescence, 3 h; inhibition, % at 5.6 µM; actives 0.91% (n = 290,000); AID 1789, 2009;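 active = inhibition above the screen-wide mean plus 3 SD, computed separately per campaign, cut at about 16% in these data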;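 also: 0% = DMSO wells and 100% = 60 µM geldanamycin wells; inhibitors lower the luminescence because luciferase stays unfolded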
TWEAK Fn14 block: inhibitors of TWEAK-Fn14 signaling, primary screen, luciferase reporter cells, uHTS. TWEAK-stimulated Fn14 reporter cells, luciferase luminescence, 8 h. inhibition, % at 10 µM. actives 2% (n = 360,000); in the data active = inhibition above about 50%
TROY signal inh: inhibitors of TROY-driven NF-kB signaling, primary screen, Q293 LMP1-TROYcd cells, NF-kB luciferase, uHTS | Q293 LMP1-TROYcd NF-kB luciferase reporter, 4 h | inhibition, % at 10 µM | actives 0.98% (n = 360,000);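 active = compounds whose plate-normalised and pattern-corrected inhibition of the luciferase reporter signal at the single screening dose is 50% or more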
HSP90 inh confirm: HSP90 inhibitors, confirmation, cell lysate, luminescence. shares compounds with HSP90 inh. rabbit reticulocyte lysate, luciferase refolding luminescence, 3 h. inhibition, % at 5.9 µM. actives 64% (n = 2,300); in the data active = inhibition above about 18%;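 also: 0% = vehicle wells and 100% = reference inhibitor wells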
FLuc counter: firefly luciferase inhibitors, HSP90 counter-screen, confirmation, artefact control for HSP90 inhibitor project, biochemical, luminescence, triplicate | shares compounds with HSP90 inh | purified native firefly luciferase | inhibition, % at 5.9 µM | actives 48% (n = 2,300) | AID 1847, 2009;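 active = inhibition above the mean inhibition of all tested sample wells plus 3 SD, cut at about 10% in these data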;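 also: 0% = DMSO with luciferase and 100% = wells lacking luciferase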
Target sequence (P08659 whole entry, looked up): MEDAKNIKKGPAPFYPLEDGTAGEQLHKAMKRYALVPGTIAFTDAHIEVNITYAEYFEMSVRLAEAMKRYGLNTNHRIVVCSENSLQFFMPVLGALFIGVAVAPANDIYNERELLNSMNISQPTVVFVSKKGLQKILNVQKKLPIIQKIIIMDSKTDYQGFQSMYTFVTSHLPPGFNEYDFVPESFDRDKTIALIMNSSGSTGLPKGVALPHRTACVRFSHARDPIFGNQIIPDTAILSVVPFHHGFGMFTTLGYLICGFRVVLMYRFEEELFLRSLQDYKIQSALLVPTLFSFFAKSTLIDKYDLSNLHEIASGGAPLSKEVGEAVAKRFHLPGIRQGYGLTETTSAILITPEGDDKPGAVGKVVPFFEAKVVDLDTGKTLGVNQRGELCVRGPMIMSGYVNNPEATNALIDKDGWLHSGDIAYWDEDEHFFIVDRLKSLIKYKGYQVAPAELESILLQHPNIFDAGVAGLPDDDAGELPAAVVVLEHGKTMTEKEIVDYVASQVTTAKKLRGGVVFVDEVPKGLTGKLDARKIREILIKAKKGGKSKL
An asterisk follows results filed as active; ? = inconclusive; nt = no result shown.

SMILES	LGR2 inh	HSP90 inh	TWEAK Fn14 block	TROY signal inh	HSP90 inh confirm	FLuc counter
CCOc1ccc(C(=O)Nc2cccc(C(=O)O)c2)cc1Cl	76*	88*	35	-52	88*	72*
O=C(c1ccc([N+](=O)[O-])cc1)N1CCN(C(=O)c2ccco2)CC1	9	21*	-1	-7	3	-4
C/C(=N\Nc1ccc(Cl)c(C(=O)O)c1)c1ccc(N2CCOCC2)cc1	-46	18*	-17	-32	9	-4
COc1ccc(CN(C(=O)CSc2nnc(-c3ccc(F)cc3)o2)c2ccc(F)cc2)cc1	12	4	10	1	nt	nt
CCCCN(C)C(=O)c1cc2cc3ccc(OC)cc3nc2s1	nt	30*	74*	25	39*	27*
COc1ccc(C(NC(C)=O)c2cc(Cl)c3cccnc3c2O)cc1 (stereo not given)	21	11	30	23	nt	nt
O=C(C[C@H]1C=C[C@@H](NC(=O)c2cccc(F)c2)[C@H](CO)O1)Nc1nccs1	-13	nt	nt	nt	nt	nt
COc1ccc2c(=O)c(Oc3ccc(C(=O)O)cc3)c(C(F)(F)F)oc2c1	19	72*	7	-40	7	-7
COc1ccc(CN2C[C@H](O)COC[C@H]3O[C@H](CC(=O)NCc4ccncn4)CC[C@@H]32)cc1	5	nt	nt	nt	nt	nt
CC(C)CCN1CCN(Cc2cc(F)ccc2-n2cccn2)CC1CCO (stereo not given)	-12	3	-12	7	nt	nt
C[C@H](CO)N1C[C@H](C)[C@H](CN(C)C(=O)NC2CCCCC2)Oc2ncc(/C=C/c3ccccc3)cc2C1=O	-12	nt	nt	nt	nt	nt
CN(C)C(=O)[C@@H]1[C@@H](CO)[C@@H]2Cn3c(ccc(-c4cccc(F)c4)c3=O)[C@@H]2N1C(=O)c1ccccn1	12	nt	nt	nt	nt	nt
N/C(=N\OC(=O)c1ccccc1Cl)c1ccccn1	95*	73*	102*	70*	68*	89*
CC(C)NC(=O)N(C)C[C@H]1OCCCC[C@@H](C)Oc2ccc(N(C)C)cc2C(=O)N([C@@H](C)CO)C[C@H]1C	17	nt	nt	nt	nt	nt
Oc1ccccc1-c1cc(-c2ccc3c(c2)OCCO3)n[nH]1	nt	21*	71*	58*	38*	35*
O=C(O)c1ccc(N/N=C/c2c[nH]c3ccccc23)cc1	59*	82*	-16	53*	89*	86*
Cc1nc2ccccn2c1C(=O)/C=C/c1ccc(F)cc1	nt	-2	41	7	nt	nt
CC(=O)N[C@H]1CC[C@@H](CC(=O)NCC2CCCCC2)O[C@@H]1CO	-3	nt	nt	nt	nt	nt
O=C(COC(=O)c1ccccc1[N+](=O)[O-])c1ccc(C2CCCCC2)cc1	nt	51*	81*	78*	63*	79*
Cc1cccc(CCN(C(=O)Cc2cccs2)C(C(=O)NC2CCCCC2)c2cccnc2)c1 (stereo not given)	nt	25*	11	-16	2	-4
O=C(CCn1c(=S)[nH]c2ccccc2c1=O)NCCc1ccccc1	0	59*	-12	2	5	-5
O=c1c2ccccc2nc2c3ccccc3cnn12	-2	1	-38	-100	nt	nt
COc1ccc(OC)c(Nc2nc(-c3sc(NC(=O)c4ccccc4)nc3C)cs2)c1	nt	27*	nt	nt	19*	-5
O=C1N/C(=C\c2nc3ccccc3s2)c2ccccc21	nt	21*	nt	nt	53*	25*
CCc1sc(C(=O)Nc2nc(C)cs2)cc1C	-122	21*	4	-6	34*	20*
SMILES	LGR2 inh	HSP90 inh	TWEAK Fn14 block	TROY signal inh	HSP90 inh confirm	FLuc counter
Cc1cc(/C=N/NC(=O)c2cccc(F)c2)c(C)n1-c1ccccc1	-71	25*	39	15	48*	47*
CCCNC(=O)Nc1ccc2c(c1)OC[C@H](C)N(CCC(F)(F)F)C[C@@H](C)[C@H](OC)CN(C)C2=O	-10	nt	nt	nt	nt	nt
O=C(CCCN1CCC(O)(c2cccc(C(F)(F)F)c2)CC1)c1ccc(F)cc1	10	nt	-6	9	nt	nt
COc1ccccc1CNC(=O)C[C@H]1CC[C@@H]2[C@H](COC[C@H](O)CN2C(=O)Nc2ccc(F)cc2)O1	-11	nt	nt	nt	nt	nt
CC(C)n1cc(/C=N/Nc2ccc(C(=O)O)cc2)c2ccccc21	-1	63*	81*	62*	71*	62*
Cc1nc2cc(NC(=O)N3c4ccccc4CC3C)ccc2o1 (stereo not given)	0	-2	13	-3	nt	nt
N/C(=N\OC(=O)c1ccc(Cl)cc1)c1ccccn1	90*	57*	101*	70*	20*	89*
COc1cc(C(c2c(C)[nH][nH]c2=O)c2c(C)[nH][nH]c2=O)ccc1OCc1ccc([N+](=O)[O-])cc1	nt	8	8	-29	nt	nt
CN(C)S(=O)(=O)c1cccc(NC(=O)c2ccncc2)c1	6	-4	7	10	nt	nt
C[C@H](CO)N1C[C@H](C)[C@H](CN(C)S(=O)(=O)c2ccc(Cl)cc2)Oc2ccc(NC(=O)c3ccncc3)cc2CC1=O	2	nt	nt	nt	nt	nt
CCc1nnc(N/N=C/c2c(Cl)cccc2Cl)n1N	11	57*	12	3	-4	-9
O=C(O)c1ccc(COc2ccc3c4c(c(=O)oc3c2)CCC4)o1	nt	78*	30	-40	79*	34*
CC1Cc2cc(/C(O)=C3/C(=O)C(=O)N(CCN4CCOCC4)C3c3cccc(O)c3)ccc2O1 (stereo not given)	nt	18*	9	-18	18*	8
Cc1ccc(-c2ccc(/C=N/NC(=O)c3ccccc3O)o2)cc1	nt	22*	nt	nt	-3	-11
CCOC(=O)N1N=C(c2ccc(OC)cc2)CC1(O)C(F)(F)F (stereo not given)	-15	22*	27	6	39*	26*
O=[N+]([O-])c1ccc(S(=O)(=O)N2CCN=C2SCc2ccc(F)cc2)cc1	7	35*	0	-10	70*	-4
C[C@@H]1CN([C@@H](C)CO)C(=O)c2cc(/C=C/c3ccccc3)cnc2O[C@H]1CN(C)Cc1ccc2c(c1)OCO2	-14	nt	nt	nt	nt	nt
Cc1cc2ncc(-c3cccs3)nc2cc1C	71*	35*	71*	12	61*	59*
COc1cccc(Cn2cccc(NC(=O)Nc3ccccc3C)c2=O)c1	5	1	-4	1	nt	nt
COc1ccc(C(=O)NNc2ccccc2)cc1	0	-4	5	-8	nt	nt
CCOc1ccc(C(=O)Nc2cc(C)ccn2)cc1	65*	50*	77*	44	75*	58*
